Source: PubChem BioAssay (several laboratories)
FAS TE block: FAS thioesterase domain inhibitors, primary screen, biochemical, fluorescence intensity, uHTS; recombinant FAS-TE, OMFH fluorogenic substrate, fluorescence endpoint; Fatty acid synthase (Homo sapiens), P49327; AID 602261, 2012; 360,000 tested, 0.67% active; inhibition, % at 15 µM;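 active = compounds whose normalised, plate-corrected inhibition of enzyme fluorescence in the single-dose primary screen is 50% or more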
MPTP inh: mitochondrial permeability transition pore inhibitors, primary screen, biochemical, isolated mouse mitochondria, absorbance; AID 602449, 2012; inhibition, % at 10 µM; Ca2+ swelling absorbance, 30 min; 360,000 tested, 1.4% active;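 active = inhibition of 50% or more, scaled per plate between neutral and stimulator controls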
rCAG binder: binders of r(CAG) RNA repeats, primary screen, biochemical, fluorescence; r(CAG) RNA repeat, TO-PRO-1 dye displacement fluorescence; inhibition, % at 3 µM; 370,000 tested, 1.3% active; AID 651821, 2012;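 active = inhibition above the plate cutoff, the mean of all test compounds on that plate plus 3 SD, cut at about 35% in these data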;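 also: higher means more dye released from RNA so lower well fluorescence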
GRIN3A LBD mod: binders of NR3A ligand-binding domain, primary screen, biophysical, differential scanning fluorimetry, uHTS. NR3A LBD differential scanning fluorimetry, Tm shift; 0% = protein alone, 100% = glycine-bound protein. Glutamate receptor ionotropic, NMDA 3A (GRIN3A) ligand-binding domain. 340,000 tested, 2.5% active. Tm shift relative to glycine control, % at 25 µM. AID 1259313, 2017;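 active = melting temperature shift of at least 10% of the positive control shift, at one fixed dose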
Myeloid diff MLP: induction of myeloid progenitor differentiation, primary screen, cell-based, flow cytometry, MLPCN library | calls only at 10 µM | AID 624256, 2012 | ER-HoxA9 myeloid progenitors, lysozyme-GFP differentiation | 360,000 tested, 1% active;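 active = normalized GFP-positive differentiation at or above the plate's own cutoff, the solvent-only control mean plus 3 SD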;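 also: cells exposed to compound for four days before flow analysis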
Numbers stand for hits; 0 = inactive; - = not tested or not shown; + = active, no number. A selection: hits, their analogues and other compounds. The true share with any hit is near 5.7%.

SMILES	FAS TE block	MPTP inh	rCAG binder	GRIN3A LBD mod	Myeloid diff MLP
COc1ccc(C(=O)Nc2nnc(SCC(=O)Nc3ccc(NC(C)=O)cc3)s2)c(OC)c1	0	0	0	20	0
Cc1ccc(C)c(NC(=O)COC(=O)CCC(=O)c2cccs2)c1	0	0	0	0	+
COc1ccc(N2CCN(C(=O)COC(=O)/C=C/c3ccc(C(F)(F)F)cc3)CC2)cc1	0	0	0	-	+
O=c1oc(C2(O)CCCCC2)cc2ccc(-c3ccc4[nH]ccc4c3)cc12	0	0	0	11	0
O=[N+]([O-])c1cccc2ccc(/C=C/c3ccc(Cl)cc3)nc12	0	0	0	21	0
COc1ccc(-c2nnn(CC(=O)N(Cc3cccs3)C(C)C(=O)NC3CCCC3)n2)cc1OC (stereo not given)	0	0	0	0	+
CC1=CC(C)(C)NC(=S)N1c1ccccc1C	0	0	0	0	0
O=C(CSc1nc2ccccc2c(=O)n1-c1ccccc1)c1c[nH]c2ccccc12	0	0	0	18	0
CC1CCc2c(c3ccccc3n2C(=O)CCl)C1 (stereo not given)	0	0	0	0	0
CN(C)CCCNC(=O)OC1CC2CC1[C@H]1CCCCN1C2=O (stereo not given in full)	0	0	0	-	0
COC(C[C@@H]1O[C@H]1[C@@H](O)COCc1ccccc1)OC	0	0	0	0	0
O=C(COCc1ccncc1)N1CCN(c2ccc(F)cc2Cl)CC1	-	-	0	-	-
COc1cc2c(cc1OC)-c1cc(OCCN3CCOCC3)nc(=O)n1CC2	0	0	0	0	+
Cc1ccc(S(=O)(=O)Nc2ccc3c4c(cccc24)CC3)c(C)c1	0	0	0	0	+
CC1=C/C(=C\C=C(C#N)C#N)N(C)c2ccccc21	0	0	0	0	+
Cc1cc(C)n(CC(O)Cn2c(C)c(C)c3ccccc32)n1 (stereo not given)	0	0	0	0	+
CCOC(=O)CCCNC(=O)OC1CC2CC1[C@H]1CCCCN1[C@H]2Cc1ccccc1 (stereo not given in full)	-	-	0	-	-
CCOc1cc(/C=N\NC(=O)Cc2ccccc2)ccc1OCC(=O)Nc1ccc(C)c(C)c1	0	0	0	0	0
O=C1COc2ccc(S(=O)(=O)NCCc3ccccc3)cc2N1	0	0	0	0	+
O=C(CNc1ccccc1)N/N=C/c1ccc2c(c1)OCCO2	0	0	0	16	0
S=C1NCCOc2ccccc21	-	-	0	-	-
O=C(Cc1csc(-c2ccccc2)n1)Nc1ccc(C(F)(F)F)cc1	0	0	0	13	0
O=S(=O)(Nc1ccc(-c2nc3ccccc3o2)cc1)c1ccccc1	0	0	0	0	0
O=C(C(=O)N1CCN(C(=O)c2ccccc2C(F)(F)F)CC1)c1cccc(C(F)(F)F)c1	-	-	0	-	-
CC(=O)Nc1ccc(NC(=O)CSc2nnc(NC(=O)c3cccc(F)c3)s2)cc1	0	0	0	31	0
SMILES	FAS TE block	MPTP inh	rCAG binder	GRIN3A LBD mod	Myeloid diff MLP
COc1ccc(OCc2cc(C(=O)NC(C)Cn3cncn3)no2)c(Cl)c1 (stereo not given)	0	0	0	0	0
O=C(COC(=O)C1CCN(S(=O)(=O)c2ccc(Cl)c(C(F)(F)F)c2)CC1)NCc1ccco1	0	0	0	0	0
O=C(O)c1ccccc1C(=O)Nc1ccc(S(=O)(=O)Nc2nccs2)cc1	0	0	0	0	0
CS(=O)(=O)Nc1ccc(C(=O)Nc2ccc(S(=O)(=O)Nc3nccs3)cc2)cc1	0	0	0	0	0
CC(C)(C)S(=O)N1C[C@@H]2CC(=O)C(c3ccccc3)=C2[C@H]1CCO (stereo not given in full)	-	-	0	-	-
Cc1ccc(C)c(OCCNc2ncccc2[N+](=O)[O-])c1	0	0	0	0	0
COc1ccc(/C=C2\SC(=O)N(CCCC(=O)Nc3ccc(C(=O)O)cc3)C2=O)cc1OC	0	0	0	0	0
Cc1cc(C)cc(C(=O)OCCCN(C)C2CN(Cc3cn(Cc4ccccc4C(F)(F)F)nn3)S(=O)(=O)C2)c1 (stereo not given)	-	-	0	-	-
Oc1ccccc1Nc1ncnc2c1oc1ccccc12	0	0	0	0	0
Cn1cccc1C(=O)N1CCN(S(=O)(=O)c2ccc(Cl)s2)CC1	-	-	0	-	-
Cc1ccc(S(C)=O)cc1-n1c(=O)n(Cc2ccccc2)c(=O)c2[nH]cnc21 (stereo not given)	0	0	0	0	+
Cc1ccc2nc(N3CCC(C(=O)O)CC3)nc(-c3ccccc3)c2c1	0	0	0	0	0
CCOc1ccc2nc(NC(=S)NCc3ccccc3)sc2c1	0	0	0	19	0
Cc1ccc2nc(NC(=O)/C=C/c3ccc4c(c3)OCO4)sc2c1	0	0	0	36	0
Nc1c(C(=O)O)sc2nc(-c3ccccc3)cc(-c3ccc(F)cc3)c12	0	0	0	0	+
O=[N+]([O-])c1cc(-c2ccn[nH]2)ccc1Cl	0	0	0	15	0
CCOc1ccc(CC(=O)Nc2ccc(-c3ccc4nnc(C)n4n3)cc2)cc1	0	0	0	0	0
NC1CCN(c2nc3c(cc2F)c(=O)c(C(=O)O)cn3-c2ccc(F)cc2F)C1 (stereo not given)	0	0	0	0	0
COc1cccc(NC(=O)c2ccc3c(c2)OCCO3)c1	0	0	0	12	0
CC[C@@H]1CC=C[C@H]2[C@H]1C(=O)N(Cc1ccccc1)[C@H]2c1ccc(C(F)(F)F)cc1	0	0	0	12	0
O=C(N/N=C/c1cccc(NC(=O)c2ccc(Cl)cc2)c1)c1ccc(O)cc1	0	0	0	29	0
CC(=O)Nc1nc(C)c(-c2csc(Nc3ccccn3)n2)s1	0	0	0	22	0
COc1ccc(Cn2nnnc2CN2CCC(O)(c3ccccc3F)CC2)cc1	0	0	0	0	0
COc1ccccc1NC1=C(Cl)C(=O)OC1OC(=O)c1ccco1 (stereo not given)	0	0	0	0	0
Cc1ccc(NC(=O)CSc2nnc(C)n2CC2CCCO2)cc1 (stereo not given)	0	0	0	0	+
CN(/N=C/c1ccc2c(c1)OCO2)c1ccccc1	0	0	0	11	0
Cc1ccccc1-c1nc(-c2ccc(NC(=O)c3ccc4c(c3)OCO4)cc2)no1	0	0	0	34	+
O=C(Nc1cccc(NC(=O)c2ncn[nH]2)c1)c1cccc(Cl)c1	0	0	0	12	0
CCCCN1CCN(C(=O)c2cn(C(C)c3ccccc3)nn2)CC1 (stereo not given)	-	-	0	-	-
Cc1c(O)ccc(C(=O)COc2ccccc2F)c1O	0	0	0	35.3	0
